Results on 40 compounds are retold here after PubChem BioAssay (NCATS).

Several values for one entry are separate records, joined by “and”; a condition that tells them apart may be missing. Equal entries are not always repeated. Records with an inconclusive call do not appear. A call without a number means that no potency is given here. Values without a mark were called inactive. Activity calls are given as the source filed them. Calls follow the shape of the dose curve; as a rule, active = well fitted cell-killing curve with a large enough effect; inconclusive = small, poorly fitted or top-dose-only effect, or effect the other way; inactive = no such curve, though single readings can be large or run the other way.
Potency is read from the fitted curve at half-maximal effect.

A short description of the test: Viability qHTS for spleen associated tyrosine kinase inhibitor (SYKi) naive MV4-11 cells (AID 1963823). Also: nearly all actives have a fitted effect of over 40% in size. As to conditions: MV4-11 AML viability, CellTiter-Glo luminescence, 72 h; series mostly up to 45 µM. From the text:
Department of Medicine, Hematology/Oncology
University Hospital Frankfurt, Germany.
Trials have shown promising clinical activity of the selective SYK inhibitor entospletinib in patients with high expressing HOXA9/MEIS1 acute leukemias. As the development of resistance mechanisms is a common problem in the use of targeted drugs, we performed a chemical library screen to identify drug sensitivities in SYK inhibitor resistant AML cells. […] Glucocorticoids are potent immunosuppressants which work in part by inhibiting the transcription of cytokine genes.
Described herein is a viability screen to look for activity in the SYK inhibitor naive cell line against four NCATS compound libraries (MIPE 5.0, NPC, NPACT, and Kinase) totaling 11372 compounds. Active hits were reacquired for confirmation and further secondary assay testing.
SEQUENCE No. (e.g., 1, 2, 3, etc.); […] (e.g., Cells, Incubation, Reagent, etc.); VALUE; DESCRIPTION.
1; Media; 2uL; white, solid-bottom Corning assay plate.
2; Compounds; 23nL; Echo acoustic dispenser.
3; Cell; 5uL; 500 cells per well.
4: Incubation; 72hr; 37 C, 5% CO2, 95% humidity.
5; Reagent; 3uL; CellTiter-Glo reagent (Promega).
6; Incubation; 10min; room temperature.
7; Detection; Luminescence; ViewLux plate reader (PerkinElmer).
NOTES (numbers refer to Sequence numbers above
1. Quantitative high-throughput screening (qHTS) of small molecule compounds was conducted on naive SYKi MV4-11 cell line.
2. Twenty-three nanoliter of small molecule compounds were added to each assay plates using the Echo acoustic dispenser (Beckman Coulter).
3. Cells were seeded into the assay plates at a final density of 500 cells in 5uL of media per well using the Multi-drop Combi dispenser.
4. Plates were covered with stainless steel gasketed lids and incubated for 72 hours at standard cell culture conditions.
5. Viability was assessed by adding 3uL of CellTiter-Glo detection reagent (Promega).
6. Plates were covered with gasket lids and incubated for 10 minutes at room temperature.
7. Luminescence was measured on a ViewLux plate reader (PerkinElmer).
As to `CN1CCC[C@@H]1Cc1c[nH]c2ccc(CCS(=O)(=O)c3ccccc3)cc12`, the Potency result was “inactive”. Regarding `CCN(CC)CCCCNc1ncc2cc(-c3cc(OC)cc(OC)c3)c(NC(=O)NC(C)(C)C)nc2n1`, the Potency was 5.8 µM (active) and 8.33 µM (active). In the case of `CCN(CC)CCCCNc1ncc2cc(-c3c(Cl)cccc3Cl)c(NC(=O)NC(C)(C)C)nc2n1`, the Potency is 0.517 µM (active).

On to `NC(=O)Nc1cc(-c2ccc(CN3CCOCC3)cc2)sc1C(N)=O`, for which the Potency is 0.209 µM (active).

As for `NC(=O)c1ccc2nc(-c3ccc(Oc4ccc(Cl)cc4)cc3)[nH]c2c1`, the Potency is 5.17 µM (active). On the same count and under the same terms, the result for `CC[C@H]1CN2CCc3cc(OC)c(OC)cc3[C@@H]2C[C@@H]1C[C@H]1NCCc2cc(OC)c(OC)cc21` reads 106 nM (active) and 83.3 nM (active). Same read-out and setting: as for `COc1ccc(CNC(=O)Nc2ncc([N+](=O)[O-])s2)cc1`, the figure is 9.34 µM (active); as for `Cc1nn(Cc2ccccc2Cl)c(C)c1CN(C)CC(O)COc1ccc(Cl)cc1` (stereo not given), 14.8 µM (active). `O=P(O)(O)OCC(O)CO` (stereo not given): the Potency entry was “inactive”. On the same count and under the same terms, the result for `O=S(=O)(O)CCS` reads “inactive”. Take `CC(=O)N[C@H]1CSSC[C@@H](C(N)=O)NC(=O)[C@H](C(C)C)NC(=O)[C@H](C)NC(=O)[C@H](Cc2cnc[nH]2)NC1=O`: the Potency entry is “inactive”. Take `COc1ccc(F)c(F)c1C(=O)c1cnc(NC2CCN(S(C)(=O)=O)CC2)nc1N`: the Potency was 0.651 µM (active). As for `O=c1cc(CN2CCOCC2)occ1OCCCCCSc1ccnc2cc(C(F)(F)F)ccc12`, the Potency was 11.8 µM (active).

As to `CCC(O)C(C)C1CCC(C(C)C(=O)O)O1` (stereo not given), the Potency entry is “inactive”.

In the case of `C[C@@H]1O[C@@H](O[C@H]2[C@H](OC(=O)[C@]34CCC(C)(C)C[C@H]3C3=CCC5[C@@]6(C)C[C@@H](O)[C@@H](O[C@@H]7O[C@H](CO)[C@@H](O)[C@H](O)[C@H]7O)[C@@](C)(CO)C6[C@H](O)C[C@@]5(C)[C@]3(C)CC4)OC[C@H](O)[C@@H]2O)[C@H](O)[C@H](O[C@@H]2OC[C@](O)(CO)[C@H]2O)[C@H]1O[C@@H]1OC[C@@H](O)[C@H](O[C@H]2O[C@H](C)[C@@H](O)[C@H](O)[C@@H]2O)[C@H]1O` (stereo not given in full), the viability (% of control) was 80.1% [at 9.25 µM].

Take `CC1C2=CC(=O)OC2(O)CC2C1C(O)CC1C(C)(CO)CCCC21C` (stereo not given): the Potency result is “inactive”. `COC(=O)c1cc(CN2CCN(C(=N)N)CC2)cc(C(=O)N2CCN(C(=O)c3ccc(C(=N)N)cc3)CC2)c1`: the Potency entry was “inactive”. On the same count and under the same terms, the result for `CC(C)(O)CC(=O)NCCn1ccc2ncnc(Nc3ccc(Oc4cccc(C(F)(F)F)c4)c(Cl)c3)c21` reads 14.6 µM (active) and 16.6 µM (active). On the same count and under the same terms, the result for `O=C(NC[C@H](O)CO)c1ccncc1Nc1ccc(I)cc1F` reads 0.235 µM (active); that for `COc1nc(N)nc2c1ncn2[C@@H]1O[C@H](CO)[C@@H](O)[C@@H]1O`, “inactive”; that for `O=C1NC(=O)[C@@H](c2c[nH]c3ccccc23)[C@H]1c1cn2c3c(cccc13)CCC2`, 0.833 µM (active). On to `CC(C)=CCC[C@](C)(O[C@@H]1O[C@H](CO[C@@H]2OC[C@H](O)[C@H](O)[C@H]2O)[C@@H](O)[C@H](O)[C@H]1O)[C@H]1CC[C@]2(C)[C@@H]1[C@H](O)C[C@@H]1[C@@]3(C)CC[C@H](O[C@@H]4O[C@H](CO)[C@@H](O)[C@H](O)[C@H]4O[C@@H]4O[C@H](CO)[C@@H](O)[C@H](O)[C@H]4O)C(C)(C)[C@@H]3CC[C@]12C`, for which the Potency result was “inactive”.

On to `C[C@]12CC[C@@H]3c4ccc(O[C@@H]5O[C@H](C(=O)O)[C@@H](O)[C@H](O)[C@H]5O)cc4CC[C@H]3[C@@H]1CCC2=O`, for which the Potency entry is “inactive”.

For the compound `Cc1ccc(NS(=O)(=O)c2cc3c(cc2N[C@@H](C)CO)NC(=O)CC3)cc1C`, the Potency is 20.6 µM (active).

With `COC(=O)CC(C)(O)CC(=O)OCc1ccc(O[C@@H]2O[C@H](CO)[C@@H](O)[C@H](O)[C@H]2O)cc1` (stereo not given in full), the Potency result was “inactive”. In the case of `O=C(O)c1ccccc1C(=O)Nc1ccc(S(=O)(=O)Nc2nccs2)cc1`, the Potency entry was “inactive”. `CC(C)(C)c1cnc(CSc2cnc(NC(=O)C3CCNCC3)s2)o1`: the Potency was 0.296 µM (active). On to `C[C@H](NC(=O)CCC(F)(F)F)C(=O)N[C@@H]1C(=O)N(CCO)c2ncccc2-c2ccccc21`, for which the Potency entry was “inactive”. In the case of `O=C(O)c1cc(-c2c(-c3ccccc3)nn3ccccc23)n[nH]c1=O`, the Potency result is “inactive”. With `CC(C)C(=O)OCC(=O)[C@@]12O[C@H](C3CCCCC3)O[C@@H]1C[C@H]1[C@@H]3CCC4=CC(=O)C=C[C@]4(C)[C@H]3[C@@H](O)C[C@@]12C`, the Potency is 5.9 µM (active).

`COC[C@@H](c1ccc(C(F)(F)F)cc1)N1CCN(C2(C)CCN(C(=O)c3c(C)ncnc3C)CC2)C[C@@H]1C`: the Potency result is “inactive”. For the compound `C=CCc1ccc(O[C@@H]2O[C@H](CO)[C@@H](O)[C@H](O)[C@H]2O)c(O[C@@H]2O[C@H](CO)[C@@H](O)[C@H](O)[C@H]2O)c1`, the Potency result was “inactive”. As to `COc1ccc(CN2CCN(CCCSc3cc(C(C)(C)C)c(O)c(C(C)(C)C)c3)CC2)c(OC)c1OC`, the Potency is 3.48 µM (active). Consider `COc1ccccc1C(=O)Nc1cc2c(cc1N1CCCCC1)n(C)c(=O)n2C`, for which the Potency was 14.8 µM (active). Take `Cc1ncc(NC(=O)c2cccc(C(F)(F)F)c2)cc1-c1cnc(OC2CCOCC2)c(N2CCOCC2)c1`: the Potency is 6.61 µM (active). Same read-out and setting: as for `O=C(O)/C=C/c1ccc(O)c(O[C@@H]2O[C@H](CO)[C@@H](O)[C@H](O)[C@H]2O)c1`, the entry is “inactive”; as for `NS(=O)(=O)c1ccc(S(=O)(=O)Nc2cccc3c(Cl)c[nH]c23)cc1`, 0.235 µM (active). `C=C1CCC2C(C)(C(=O)O)CCCC2(C)C1CCC1=CCOC1=O` (stereo not given): the Potency result is “inactive”. As for `CC(C)=CCC[C@@](C)(O)[C@H]1CC[C@]2(C)[C@@H]1[C@H](O)CC1[C@@]3(C)CC[C@H](O[C@@H]4O[C@H](CO)[C@@H](O)[C@H](O)[C@H]4O[C@@H]4O[C@H](CO)[C@@H](O)[C@H](O)[C@H]4O)C(C)(C)[C@@H]3CC[C@]12C` (stereo not given in full), the Potency entry was “inactive”. Regarding `CC(C)CC1OC(=O)C2CCCN2C(=O)CCNC(=O)C(Cc2ccccc2)NC(=O)C(C(C)C)N(C)C(=O)C(C(C)C)N(C)C1=O` (stereo not given), the Potency result was “inactive”.
